Molecules are shown by their SMILES. In all, about 52,000 compounds went through this assay and about 4,300 (8.3%) were called active. The sample as a whole holds a higher share of actives than the screen did. A number with no mark means an inactive call. No stated cut-off is given here; in the data, active means survival mostly below about 52% (no sharp cut-off); inactive means mostly above about 56%.

The experiment concerns DeltatarO mutant. As to the kind of experiment: growth inhibition of S. aureus wild type versus tarO mutant, primary screen, teichoic acid synthesis inhibitors, RN4220, OD600 (AID 463173). To be noted: OD600, 18 h, stronger effect = lower value, screened at 18.75 µg/mL (by protocol).
In the case of `Cc1cc(C)c(NC(=O)C2CCN(c3nn4c(=O)cc(C)nc4s3)CC2)c(C)c1`, the survival is 103%. In the case of `Cc1ccc(-c2nc3sc(CCNC(=O)c4ccco4)c(C)n3n2)cc1`, the survival is 87%. As for `COc1ccc2c(CNCc3ccc(C)o3)c(C(=O)O)n(Cc3ccccc3C)c2c1`, the figure is 96%; as for `COc1ccc(C(=O)NCc2ccc3c(c2)CCN3C(=O)c2ccncc2)cc1`, 88%; as for `COc1cccc(CNC(=O)CCS(=O)(=O)c2ccc3c(c2)CC(C)N3C(=O)C2CC2)c1` (stereo unspecified), 20% (active). In the case of `COc1ccc2c(c1)cc1c(=O)n(CC(=O)NC3CCCCC3)nc(C)n12` it was 70%; in that of `Fc1ccc(CNc2nc(-c3ccc(Cl)cc3)cc(C(F)(F)F)n2)cc1`, 12% (active); in that of `Cc1cccc(NC(=O)c2cc(S(=O)(=O)NCCc3ccccc3)ccc2F)c1C`, 73%.

Consider `COc1ccccc1NC(=O)C1=C(C)Nc2sc(C#N)c(N)c2C1c1ccco1` (stereo unspecified), for which the survival was 76%. As for `CCOc1ccc(N2CC(c3nc4ccccc4n3CCCOc3ccccc3)CC2=O)cc1` (stereo unspecified), the figure is 51%; as for `Nc1ccc(N2CCOCC2)cc1C(F)(F)F`, 80%; as for `CCN1CCC(N(Cc2ccc3c(c2)OCO3)C(=O)Nc2cccc(C)c2C)CC1`, 94%.

With `COc1ccc(CCN2C(=O)N(c3ccc(F)cc3)C(=O)C2CC(=O)Nc2ccc(OC)cc2)cc1` (stereo unspecified), the survival was 67%. As for `O=C(CC1CCCCC1)Nc1ccccn1`, the figure is 73%; as for `Cc1ccc2nc(COc3cccc(NC(=O)c4ccccc4Cl)c3)cc(=O)n2c1`, 75%. As for `Cc1ccc(S(=O)(=O)Nc2nc3n(n2)C(c2ccccc2Cl)C=C(c2ccccc2)N3)cc1` (stereo unspecified), the figure is 37% (active); as for `Clc1ccc(CCNc2nc3ccccc3c3nc(-c4ccccc4)nn23)cc1`, 29% (active). As for `CC(C)S(=O)(=O)c1oc(-c2cccs2)nc1S(=O)(=O)c1ccc(F)cc1`, the survival is 9% (active). For the molecule `Cc1ccccc1C(=O)Nc1ccccc1C(=O)OCc1cc(=O)n2ccsc2n1`, the survival is 77%. As for `Cc1cc(-n2ccnc(NCCc3ccc(S(N)(=O)=O)cc3)c2=O)ccc1Br`, the figure is 94%. As for `CCc1nn(CCCC(=O)NCc2ccccc2OC)c(=O)c2cc3occc3n12`, the survival is 84%.

Turning to `C=CCn1c(C)c(C=C(C#N)C#N)c2ccccc21`, the survival was 99%. Take `COc1ccc(-c2[nH]c3ccccc3c2SCCNC(=O)c2ccc(S(=O)(=O)N(C)C)cc2)cc1`: the survival was 67%. Regarding `Cc1ccc(N2CCN(S(=O)(=O)c3nnc(NC(=O)c4cccc(F)c4)s3)CC2)cc1`, the survival is 57%. As for `CCCOc1cccc(NC(=O)c2c(-c3ccccc3Cl)noc2C)c1`, the figure is 37% (active); as for `CCN(CC)CCSc1nc2ccc(OC)cc2[nH]1`, 70% (active). For the molecule `CCOC(=O)c1noc2nc(C)n(Cc3cccc(C#N)c3)c(=O)c12`, the survival was 87%. As for `CCC(C(=O)Nc1cc(OC)ccc1OC)n1nc(-c2ccccc2)c2c(c1=O)CCCC2` (stereo unspecified), the figure is 35% (active). Consider `CCc1cccc(NC(=O)COc2cc(=O)n(CC)c3ccccc23)c1`, for which the survival is 115%. In the case of `CCC(=O)Nc1ccc2nc(SCc3ccc(C)cc3)sc2c1` it was 84%; in that of `COc1cc(C(=O)Nc2ccccc2-c2nc(-c3ccccc3)no2)cc(OC)c1OC`, 66%; in that of `O=C(Cn1c(-c2ccccc2)noc1=O)Nc1cccc(Cl)c1Cl`, 98%. As for `CC(C(=O)O)N1C(=O)NC2NC(=O)NC21` (stereo unspecified), the figure is 54% (active). As to `Cc1nn(-c2ccc(N3CCCC3)nn2)c(C)c1CCC(=O)NCc1ccccc1F`, the survival was 82%. Consider `CC1CCCN(C(=O)c2cc3c(Cl)nc4ccccc4c3s2)C1` (stereo unspecified), for which the survival was -5% (active). `Cc1cccc(Cn2ccn(Cc3ccc(Cl)cc3)c(=O)c2=O)c1`: the survival was 121%. As for `Oc1cccc(Nc2cc(-c3ccccc3)ncn2)c1`, the figure is 63%; as for `COC(=O)c1sc2cccc(F)c2c1S(=O)(=O)N1CCN(c2ccc(F)cc2)CC1`, 81%; as for `CCN(CC)S(=O)(=O)c1ccc2c(c1)N(CC(=O)NCCc1ccccc1)C(=O)CO2`, 76%. As for `COc1cccc(NC(=O)CCNS(=O)(=O)c2ccc(Br)s2)c1`, the survival was 37% (active). In the case of `COc1ccc(OC)c(NC(=O)CSc2c3c(nc4ccccc24)CCCC3)c1` it was 93%; in that of `Cc1cc(C)c(Cn2c(CCNC(=O)c3ccco3)nc3ccccc32)c(C)c1`, 59%; in that of `COc1cccc(CNC(=O)CCc2c(C)nc3c4c(C)cc(C)nc4nn3c2C)c1`, 80%. As for `CCc1ccc(NC(=O)CC2C(=O)OCCN2CC)cc1` (stereo unspecified), the figure is 5% (active); as for `CC1CCCN(CNC(=O)c2ccccc2)C1` (stereo unspecified), 92%.

For `O=C(NCCc1ccccc1)C1CCC(CNS(=O)(=O)c2ccccc2)CC1` (stereo unspecified), the survival was 91%.

Regarding `Cc1ccc(C)c(CN2C(=O)c3ccccc3Sc3ccc(C(=O)NC4CCCC4)cc32)c1`, the survival is 128%.

For the molecule `O=C1CC2CCC(CN1)N2S(=O)(=O)c1ccc(C(=O)O)cc1` (stereo unspecified), the survival is 93%. In the case of `CSc1ccc(CNC(=O)CCn2ccc3cc(S(=O)(=O)N4CCC(C)CC4)ccc32)cc1` it was 88%; in that of `COc1ccccc1NC(=O)Cn1nc(-c2ccc(C)cc2)c2c(c1=O)CCCC2`, 42%. In the case of `COC(=O)c1ccc(OCC2c3cc(OC)c(OC)cc3CCN2C(=O)COc2ccc(Cl)cc2)cc1` (stereo unspecified) it was 78%; in that of `N#CC1=C2SCN(C3CCCCC3)CN2C(=O)CC1c1ccc(F)cc1` (stereo unspecified), 87%; in that of `O=S(=O)(c1ccc(Cl)cc1)c1nnn2c1nc(N1CCCCC1)c1sccc12`, 52%.

Turning to `O=C(Cn1c(=O)nc(-c2ccccc2)c2cc(Cl)ccc21)Nc1ccc(F)c(Cl)c1`, the survival is 75%.

For the molecule `COc1ccc(CCNC(=O)C(=O)NCC(c2ccco2)S(=O)(=O)c2cccs2)cc1` (stereo unspecified), the survival is 99%.

Take `COc1ccc(Cl)cc1NC(=O)CSc1nc(-c2ccco2)cc(C(F)(F)F)n1`: the survival is 31% (active). In the case of `CCC1CCCCN1C(=O)Cn1c(=O)n(-c2ccccc2C(F)(F)F)c(=O)c2c(C)c(C(=O)N(C)C)sc21` (stereo unspecified) it was 80%; in that of `Cc1ccc(-c2cc(C(=O)NCc3cnn(C)c3C)c3cc(Br)ccc3n2)cc1`, 36% (active). For `O=C(NCc1ccccc1)c1ccccc1C(=O)c1ncc[nH]1`, the survival is 91%.

Take `COc1cccc(C(c2sc3nc(-c4ccco4)nn3c2O)N2CCCC2)c1` (stereo unspecified): the survival was 71%.

Turning to `CCOC(=O)c1cnc(N2CCN(c3ccc(OC)cc3)CC2)c2ccccc12`, the survival was 97%. In the case of `CCCn1c(CCCNC(=O)c2ccccc2OC)nc2ccccc21` it was 111%; in that of `Cc1ccccc1NC(=O)CCS(=O)(=O)c1cc(Br)cc2c1N(C(=O)C1CC1)CC2`, 96%. On to `CC(NC(=O)CSc1n[nH]c(-c2ccccc2Cl)n1)c1nc2ccccc2[nH]1` (stereo unspecified), for which the survival is 72%. In the case of `CC(CNC(=O)c1ccc(Cn2c(SCc3ccccc3)nc3cccnc32)cc1)c1ccccc1` (stereo unspecified) it was 69%; in that of `CCOc1ccccc1NC(=O)c1ccc2c(c1)CCCN2S(C)(=O)=O`, 81%. Turning to `CN(C)c1ccc(NC(=O)Cn2c(SCc3ccccc3F)nc3cccnc32)cc1`, the survival is 124%. In the case of `CC1=C(C(=O)Nc2ccc(F)cc2F)C2(CCCCCC2)OC1=O` it was 83%.

Regarding `Cc1cc(C)cc(NC(=O)C(=O)NCC(c2cccnc2)N2CCc3ccccc32)c1` (stereo unspecified), the survival is 43% (active). As for `CCOC(=O)N1CCN(C(=O)CN(c2cc(C)ccc2OC)S(=O)(=O)c2ccc(C)cc2)CC1`, the survival was 87%.

Consider `Cc1cc2ncn(CCCCOc3ccccc3)c2cc1C`, for which the survival is -4% (active). In the case of `CN(C)C=NC(=O)c1cc2c(n(-c3ccccc3)c1=O)CC(C)(C)CC2=O` it was 46%; in that of `COc1ccc(-n2c(C)nc3c(cnn3-c3ccc(F)cc3)c2=O)cc1`, 73%; in that of `O=C1CC(c2nc3ccccc3n2CCCOc2ccccc2)CN1c1ccc(F)cc1` (stereo unspecified), 97%.

With `O=C(Cc1ccc(Cl)cc1)Nc1ccc2nn(-c3ccccc3)nc2c1`, the survival is 81%. As for `COc1ccc(C(=O)c2cn(Cc3ccc(F)cc3)c3ccc(C)cc3c2=O)cc1`, the figure is 24% (active); as for `Cc1ccc(-c2cc(C(F)F)n3ncc(C(=O)NCC4CCCO4)c3n2)cc1` (stereo unspecified), 87%. For `Cc1ccccc1CSCCNC(=O)CN(c1ccccc1)S(=O)(=O)N(C)C`, the survival is 52%.

For `Cc1ccccc1Nc1c(-c2ccc(Cl)s2)nc2cccc(C)n12`, the survival was 99%. Consider `CCN1C(C(=O)c2ccccc2)=C(OC(=O)COc2ccccc2)c2ccccc2S1(=O)=O`, for which the survival is 41% (active). Consider `COC(=O)CN(c1ccccc1Cl)S(C)(=O)=O`, for which the survival is 52%. As for `Cc1ccc2oc(C(=O)Nc3sc4c(c3C(=O)NCC3CCCO3)CCC4)cc(=O)c2c1` (stereo unspecified), the figure is 79%; as for `O=C(NCCCN1CCCC1)c1ccccc1Cl`, 86%; as for `O=C(NCCc1nc2ccccc2[nH]1)c1ccc(F)cc1`, 81%. As for `CCCCSCCCNC(=O)c1c[nH]c2ccc(S(=O)(=O)Nc3cccc(OC)c3)cc2c1=O`, the figure is 90%.

Turning to `CCCC1=Nc2cc(C(=O)NC3CCCCC3)ccc2Sc2ccc(C)cc21`, the survival is 94%.

Source of the values: PubChem BioAssay AID463173 (ICCB-Longwood Screening Facility, Harvard Medical School, 2010).
